Measured values: PubChem BioAssay
Several values for one entry are separate records, joined by “and”; a condition that tells them apart may be missing. Equal values may be shown once. Some structures have more than one record in an assay (separate samples or runs), and their calls can disagree. Activity calls are given as the source filed them. Unless noted, no stated cut-off is given here; in the data, active means inhibition above about 80%; inactive means the rest.

Experiments:
[1] = target: Mitogen-activated protein kinase 7 (Homo sapiens) (UniProt Q13164); test: Gal4-ERK5 driven luciferase induction – cell-based, HTS, primary screen (AID 1508626;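 active means luciferase signal above three times the same-plate solvent-only control wells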;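 further: luciferase driven by Gal4-ERK5 fusion binding five Gal4 sites before minimal TATA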); settings: HeLa Gal4-ERK5 transactivation, 18 h, at 5 µM, stronger effect = higher value
[2] = galactose survival enhancers in mitochondrial complex I cybrids – cell-based, galactose medium, ATP luminescence, primary screen (AID 1645843;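 active means z-score of at least 1.8 in each of two replicates, scored against plate mean and spread of sample wells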;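 further: positive z means more ATP and so rescue of galactose-driven cybrid death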); settings: complex I mutant cybrid cells, 72 h, stronger effect = higher value
[3] = growth inhibition, single agent or in combination, cell-based, chromothripsis tumors, cisplatin or BGB combos (AID 1671449); settings: LFS_MB_P medulloblastoma cells;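 further: cells exposed for 96 hours; 0% = vehicle DMSO and 100% = killing by high DMSO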
[4] = growth inhibition, single agent and combos, cell-based, chromothripsis tumors, cisplatin or BGB combos (AID 1671450); settings: HDN33 neuroblastoma cells, stronger effect = higher value;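 further: cells exposed to compound for four days; 0% = vehicle DMSO and 100% = cell killing by high DMSO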
[5] = growth inhibition, single agents and combos, ICB984, cell-based, cisplatin or BGB combos, synergistic combos for chromothripsis tumors (AID 1671451; call rule not given here;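 further: cells exposed for 96 hours before readout; 0% = vehicle DMSO and 100% = killing by high DMSO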); settings: ICB984 medulloblastoma cells, drug combinations, stronger effect = higher value
[6] = growth inhibition, single agents and combos, LFS_MB_1R, cell-based, cisplatin or BGB combos, synergistic combos for chromothripsis tumors (AID 1671452); settings: LFS_MB_1R medulloblastoma cells, stronger effect = higher value;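 further: cells exposed for 96 hours before readout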
[7] = growth inhibition, single agents and combos, HTB85, cell-based, BGB or cisplatin IC20 combos, synergistic combos for chromothripsis tumors (AID 1671453); settings: HTB85 osteosarcoma cells, drug combinations, stronger effect = higher value;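 further: cells exposed for 96 hours before readout; 0% = vehicle DMSO and 100% = high DMSO killing control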
[8] = growth inhibition, single agents and combos, CRL2098, cell-based, BGB or cisplatin IC20 combos, synergistic combos for chromothripsis tumors (AID 1671454); settings: CRL2098 osteosarcoma cells, drug combinations, stronger effect = higher value;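 further: cells exposed for 96 h before readout; 0% = vehicle DMSO and 100% = killing by high DMSO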
[9] = growth inhibition, single agents and combos, HD-MB03, cell-based, BGB or cisplatin IC20 combos, synergistic combos for chromothripsis tumors (AID 1671455; in the data active means inhibition above about 83%;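 further: 0% = vehicle DMSO and 100% = high DMSO as cytotoxic control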); settings: HD-MB03 medulloblastoma cells, stronger effect = higher value
[10] = growth inhibition, single agents and combos, UWB1.289, cell-based, BGB or cisplatin combos, synergistic combos for chromothripsis tumors (AID 1671456); settings: UWB1.289 ovarian carcinoma cells, stronger effect = higher value;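 further: cells exposed to compound for four days; 0% = vehicle DMSO and 100% = killing by high DMSO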
[11] = growth inhibition, single agents and combos, LFS_MB_2R, cell-based, cisplatin combos, synergistic combos for chromothripsis tumors (AID 1671457); settings: LFS_MB_2R medulloblastoma cells, stronger effect = higher value;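 further: cells exposed to compound for four days before readout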
[12] = growth inhibition, MDA-MB-436, cell-based, BGB or cisplatin combos, synergistic combos for chromothripsis tumors (AID 1671458; call rule not given here;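 further: cells exposed for 96 hours; 0% = vehicle DMSO and 100% = killing by high DMSO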); settings: MDA-MB-436 breast carcinoma growth inhibition, drug combinations, stronger effect = higher value
[13] = UWB1.289_BRCA1 ovarian cancer growth, cell-based, BGB or cisplatin combinations (AID 1671459); settings: UWB1.289 BRCA1 ovarian carcinoma, drug combinations, stronger effect = higher value
[14] = drug combination toxicity in non-malignant astrocytes – cell-based, BGB or cisplatin IC20 combos, cytotoxicity control for chromothriptic childhood tumor combination screen (AID 1671460); settings: Human astrocytes, viability inhibition, drug combinations, at 0.5 µM, stronger effect = higher value;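 further: cells exposed to compounds for 96 hours before viability readout; 0% = vehicle and 100% = killing control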
[15] = BT084 cell growth, single and combined drugs, ICGC_MB145, cisplatin and BGB IC40 combos (AID 1671461); settings: BT084 medulloblastoma cells, drug combinations, stronger effect = higher value;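 further: cells exposed to drugs for 96 hours; 0% = vehicle DMSO and 100% = high DMSO full killing control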
[16] = RCMB18 cell growth, single agent and combined, cisplatin and BGB IC40 combos (AID 1671462); settings: RCMB18 medulloblastoma cells, stronger effect = higher value;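 further: cells exposed to compound for four days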
[17] = CRL1545 cell growth, single agent and combined, cisplatin and BGB IC20 combos (AID 1671464); settings: CRL1545 osteosarcoma cells, stronger effect = higher value;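 further: cells exposed to compound for 96 hours before readout; 0% = vehicle DMSO and 100% = high DMSO killing control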
[18] = measured here: combination with BGB IC40, at 0.05 µM
[19] = measured here: with BGB IC20 combination, at 0.5 µM
[20] = measured here: with cisplatin IC20 combination, at 0.5 µM
[21] = measured here: combination with cisplatin, at 0.5 µM
[22] = measured here: combination with cisplatin, at 5 µM

Mitogen-activated protein kinase 7 (Homo sapiens), sequence (Q13164 whole entry, looked up, the tested form may be a part): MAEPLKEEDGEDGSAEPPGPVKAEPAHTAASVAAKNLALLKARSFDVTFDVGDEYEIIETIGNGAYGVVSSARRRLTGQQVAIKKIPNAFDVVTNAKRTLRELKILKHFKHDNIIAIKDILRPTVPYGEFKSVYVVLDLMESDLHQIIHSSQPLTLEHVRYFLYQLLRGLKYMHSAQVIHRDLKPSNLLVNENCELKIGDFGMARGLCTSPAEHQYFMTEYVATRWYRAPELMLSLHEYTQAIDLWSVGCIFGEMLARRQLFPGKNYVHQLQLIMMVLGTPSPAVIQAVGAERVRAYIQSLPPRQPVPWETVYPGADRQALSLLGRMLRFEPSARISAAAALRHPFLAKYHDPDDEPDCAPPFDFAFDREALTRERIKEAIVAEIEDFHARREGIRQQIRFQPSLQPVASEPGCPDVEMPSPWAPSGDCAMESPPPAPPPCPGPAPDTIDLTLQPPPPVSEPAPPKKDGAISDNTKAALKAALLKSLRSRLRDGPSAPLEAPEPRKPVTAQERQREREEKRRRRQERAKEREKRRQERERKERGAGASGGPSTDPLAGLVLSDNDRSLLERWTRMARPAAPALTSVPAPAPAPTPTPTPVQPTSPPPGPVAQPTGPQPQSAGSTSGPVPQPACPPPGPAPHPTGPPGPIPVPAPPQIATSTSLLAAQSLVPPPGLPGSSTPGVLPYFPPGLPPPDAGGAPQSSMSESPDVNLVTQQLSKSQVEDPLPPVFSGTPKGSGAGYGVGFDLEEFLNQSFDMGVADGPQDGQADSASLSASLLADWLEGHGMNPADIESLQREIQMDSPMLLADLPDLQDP

## O=c1c(-c2ccc(O)cc2)coc2cc(O)cc(O)c12
[1]
  luciferase signal: 276 AU (active)
[2]
  z-score: 1.99 (active) and 1.98 (inactive)
[3]; at 0.5 µM, stronger effect = higher value
  inhibition: -9.97% (inactive) and -4.89% (inactive)
[3]; measured here: combination with BGB IC20, at 0.005 µM
  inhibition: -17.8% and -1.45%
[3]; measured here: combination with BGB IC40, at 0.005 µM
  inhibition: -18% and -3.22%
[3]; [18]
  inhibition: -25.1% and -11.9%
[3]; measured here: combination with cisplatin, at 0.5 µM, stronger effect = higher value
  inhibition: -5.93% and -18.3%
[3]; measured here: combination with cisplatin, at 5 µM, stronger effect = higher value
  inhibition: 8.08% and 3.66%
[4]; BGB combo, at 5 µM
  inhibition: -47.6% and 34.9%
[4]; at 0.5 µM
  inhibition: -42.8% (inactive) and -12.6% (inactive)
[4]; cisplatin combo, at 5 µM
  inhibition: -40% and 3.53%
[4]; [19]
  inhibition: -43.9% and -15.8%
[4]; [20]
  inhibition: -42.3% and -4.37%
[4]; single agent, at 5 µM
  inhibition: -15.6% and 2.01%
[5]; BGB IC20 combo, at 0.005 µM
  inhibition: 8.8% and -0.198%
[5]; BGB IC40 combo, at 0.005 µM
  inhibition: -22.1% and -29.4%
[5]; BGB IC40 combo, at 0.05 µM
  inhibition: -7.4% and -6.46%
[5]; at 0.5 µM
  inhibition: -34.3% (inactive) and -16.8% (inactive)
[5]; cisplatin combo, at 0.05 µM
  inhibition: -11.3% and -9.44%
[5]; cisplatin combo, at 0.5 µM
  inhibition: -39.9% and -21.8%
[5]; cisplatin combo, at 5 µM
  inhibition: -72.1% and -7.73%
[5]; measured here: 5 uM single agent, at 5 µM
  inhibition: -9.66% and -12.4%
[6]; at 0.5 µM
  inhibition: -22.6% (inactive) and -10.7% (inactive)
[6]; [18]
  inhibition: -45.5% and -14.8%
[6]; [21]
  inhibition: -45.5% and -6.51%
[6]; [22]
  inhibition: -62.6% and -7.84%
[7]; at 0.5 µM
  inhibition: -23.1% (inactive) and -8.31% (inactive)
[7]; measured here: with BGB IC20, at 0.5 µM
  inhibition: -24.9% and -17.6%
[7]; measured here: with BGB IC20, at 5 µM
  inhibition: -18.6% and -5.83%
[7]; measured here: with cisplatin IC20, at 0.5 µM
  inhibition: -32.2% and -12.6%
[7]; measured here: with cisplatin IC20, at 5 µM
  inhibition: -33.6% and -5.76%
[7]; single agent, at 5 µM
  inhibition: -0.415% and -6.72%
[8]; at 0.5 µM
  inhibition: -89.3% (inactive) and -22.4% (inactive)
[8]; measured here: combination with BGB at IC20, at 0.5 µM
  inhibition: -68.7% and -13.6%
[8]; measured here: combination with cisplatin at IC20, at 0.5 µM
  inhibition: -148% and -31.4%
[9]; at 0.5 µM
  inhibition: -19.5% (inactive) and -5.86% (inactive)
[9]; measured here: combo with BGB at IC20, at 0.5 µM
  inhibition: -19.9% and -0.815%
[9]; measured here: combo with cisplatin at IC20, at 0.5 µM
  inhibition: -26.5% and -4.16%
[10]; at 0.5 µM
  inhibition: -11.2% (inactive) and 6.51% (inactive)
[10]; measured here: inhibition with BGB combination, at 0.05 µM
  inhibition: -19.6% and -14.9%
[10]; measured here: inhibition with cisplatin combination, at 0.05 µM
  inhibition: -41.2% and -9.05%
[11]; at 0.5 µM
  inhibition: -21.6% (inactive) and -9.3% (inactive)
[11]; [21]
  inhibition: -19.9% and -5.5%
[11]; [22]
  inhibition: 2.54% and -37.8%
[12]; at 0.5 µM
  inhibition: -10.3% (inactive) and -13.9% (inactive)
[12]; measured here: BGB combination, at 0.5 µM
  inhibition: -9.11% and -11.4%
[12]; measured here: BGB combination, at 5 µM
  inhibition: -2.8% and 13.3%
[12]; measured here: cisplatin combination, at 0.5 µM
  inhibition: -11% and -29.3%
[12]; measured here: cisplatin combination, at 5 µM
  inhibition: -8.45% and 5.18%
[13]; BGB combination, concentration series, at 5 µM
  inhibition: 16.4% and 33.4%
[13]; at 0.5 µM
  inhibition: -10.6% (inactive) and 4.64% (inactive)
[13]; cisplatin combination, concentration series, at 5 µM
  inhibition: 5.85% and 47.6%
[14]
  inhibition: -1.4% (inactive) and 12.1% (inactive)
[14]; measured here: combo with BGB IC20
  inhibition: 14% and 8.3%
[14]; measured here: combo with cisplatin IC20
  inhibition: -16.8% and 13.7%
[15]; at 0.5 µM
  inhibition: -13.6% (inactive) and -23.4% (inactive)
[15]; cisplatin combination, at 0.5 µM
  inhibition: -26.2% and 3.79%
[15]; cisplatin combination, at 5 µM
  inhibition: 1.19% and 21.5%
[15]; measured here: BGB IC40 combination 0.05 uM, at 0.05 µM
  inhibition: -40.6% and -5.57%
[15]; single agent, at 5 µM
  inhibition: -5.08% and 6.68%
[16]; at 0.5 µM
  inhibition: 0.59% (inactive) and -8.25% (inactive)
[16]; cisplatin combo, at 5 µM
  inhibition: -43.5% and 11.5%
[16]; measured here: BGB IC40 combination, at 0.05 µM
  inhibition: -4.72% and -2.4%
[16]; [21]
  inhibition: 13.5% and -9.76%
[16]; single agent, at 5 µM
  inhibition: -12.8% and -12.2%
[17]; at 0.5 µM
  inhibition: -44.2% (inactive) and 5.21% (inactive)
[17]; [19]
  inhibition: -31% and 18.3%
[17]; [20]
  inhibition: -53.3% and -3.63%
[17]; single agent, at 0.05 µM
  inhibition: -62.4% and -21.3%
[17]; single agent, at 5 µM
  inhibition: -46.3% and 9.19%

## NC(=NCCCCCCN=C(N)/N=C(\N)Nc1ccc(Cl)cc1)/N=C(\N)Nc1ccc(Cl)cc1
[1]
  luciferase signal: 32 AU (inactive)

## O=C(Cn1ccnc1[N+](=O)[O-])NCCO
[1]
  luciferase signal: 76 AU (inactive)

## Cn1c(=O)c2c(ncn2CCO)n(C)c1=O
[1]
  luciferase signal: 196 AU (active)

## CC1(C)O[C@H]2CC(=O)OC[C@]23[C@H]2CC[C@@]4(C)[C@H](c5ccoc5)OC(=O)[C@H]5O[C@]54[C@]2(C)C(=O)C[C@@H]13
[1]
  luciferase signal: 80 AU (inactive)

## OC[C@H]1O[C@@H](Oc2ccc(O)cc2)[C@H](O)[C@@H](O)[C@@H]1O
[1]
  luciferase signal: 48 AU (inactive)

## COc1cc2c(cc1OC)-c1cc(=Nc3c(C)cc(C)cc3C)n(C)c(=O)n1CC2
[2]
  z-score: -0.95 (inactive) and -0.575 (inactive) and 0.465 (inactive)

## Cc1c(C(=O)O)c(O)cc2c1C(=O)c1c(O)c([C@@H]3O[C@H](CO)[C@@H](O)[C@H](O)[C@H]3O)c(O)c(O)c1C2=O
[1]
  luciferase signal: 52 AU (inactive)

## O=c1cc(CO)occ1O
[2]
  z-score: 1.06 (inactive)

## C[N+]1(CCCCC[N+]2(C)CCCC2)CCCC1
[1]
  luciferase signal: 108 AU (inactive)
[2]
  z-score: 0.235 (inactive)

## CC(C(=O)O)c1ccc(C(=O)c2cccs2)cc1 (configuration not stated)
[1]
  luciferase signal: 92 AU (inactive)

## Cc1ccc(C(C)C)cc2c(C)ccc1-2
[1]
  luciferase signal: 128 AU (inactive)

## CCCCNc1c(C(=O)OCC)c(C)nc2c1cnn2CC
[2]
  z-score: 0.17 (inactive) and 0.34 (inactive)

## COC(=O)Nc1nc2ccc(C(=O)c3cccs3)cc2[nH]1
[2]
  z-score: -0.685 (inactive) and -1.18 (inactive) and -0.46 (inactive)

## CCOC(=O)C1=C(C)NC(C)=C(C(=O)OCC)C1c1ccccc1/C=C/C(=O)OC(C)(C)C
[2]
  z-score: -1.98 (inactive)

## COc1ccc2cc3[n+](cc2c1OC)CCc1cc2c(cc1-3)OCO2
[1]
  luciferase signal: 64 AU (inactive)

## CN1C(C)(C)CCCC1(C)C
[1]
  luciferase signal: 68 AU (inactive)

## NC(=O)c1ncn([C@@H]2O[C@H](CO)[C@@H](O)[C@H]2O)c1O
[2]
  z-score: 0.59 (inactive)

## COc1cc(-c2ccc(=O)[nH]n2)ccc1OC(F)F
[2]
  z-score: 0.03 (inactive) and -0.045 (inactive) and 0.53 (inactive)

## C[C@](N)(Cc1ccc(O)cc1)C(=O)O
[1]
  luciferase signal: 60 AU (inactive)
[2]
  z-score: 0.71 (inactive)

## NC1CCN(c2cccc(Cl)n2)CC1
[2]
  z-score: 0.81 (inactive) and 0.31 (inactive)
